Laboratory results taken from the supplement of paper PMC10127200.
Where a name gives a salt, the structure may show the parent alone.

Tests used:
Test in all cases: Euclidean distance of Cell Painting phenotypic profile (signed KS, 77 features) to DMSO centroid (dimensionless distance); higher = stronger phenotypic change vs DMSO (phenoactivity)
Settings in all cases: 48 h; 5 or 10 uM (library dependent)
786-O = system: 786-O
Procedure, shortened: (§1)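 At 10 or 5 uM, as set by the library, and 0.1% DMSO final, compounds were applied for 48 h to five cancer lines and one healthy fibroblast line. Stained cells were imaged confocally at 20X in 9 fields per well, and Harmony extracted 77 features scored as signed Kolmogorov-Smirnov statistics against vehicle wells on the same plate. Profiles underwent plate-position correction, correlation weighting and replicate averaging at the top dose. Phenoactivity is the Euclidean distance from each such profile to the median vehicle profile.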

A549 = system: A549
Procedure, shortened: as §1

DU145 = system: DU145
Procedure, shortened: as §1

FB = system: FB
Procedure, shortened: as §1

HEPG2 = system: HEPG2
Procedure, shortened: as §1

OVCAR4 = system: OVCAR4
Procedure, shortened: as §1

SMILES	Euclidean distance (786-O)	Euclidean distance (A549)	Euclidean distance (DU145)	Euclidean distance (FB)	Euclidean distance (HEPG2)	Euclidean distance (OVCAR4)
CN[C@@H]1[C@@H](O)[C@@H](O[C@@H]2[C@@H](O)[C@H](O[C@H]3O[C@H]([C@@H](C)O)[C@@H](O)[C@H](O)[C@H]3N)[C@@H](N)C[C@H]2N)OC[C@]1(C)O [Geneticin (G418 Sulfate)]	1.73	0.917	1.4	1.24	1.23	1.53
CNC1CC(N)C(O)C(OC2OC(CO)C(O)C3OC4(OC(C(N)CO)C(O)C(O)C4O)OC23)C1O (stereo not drawn) [Hygromycin B]	1.63	1.19	1.02	2.53	1.3	1.24
CC[C@@]1(O)C[C@H](O[C@H]2C[C@H](N(C)C)[C@H](O)[C@H](C)O2)c2c(cc3c(c2O)C(=O)c2c(O)cccc2C3=O)[C@H]1C(=O)OC [Aclacinomycin]	2.61	3.27	3.54	3.61	3.76	3.12
O=[N+]([O-])O[C@@H]1CO[C@H]2[C@@H]1OC[C@@H]2O [Isosorbide Mononitrate]	1.15	1.13	0.879	0.9	0.868	0.962
O=C(O)CCCc1ccc(N(CCCl)CCCl)cc1 [Chloroambucil]	2.21	1.7	0.964	1.7	0.893	1.49
Oc1cc(Cl)ccc1Oc1ccc(Cl)cc1Cl [Triclosan]	0.695	0.668	0.877	1.15	0.546	1.07
Cl[TeH]1(Cl)(Cl)OCCO1.N	1.48	1.83	2.01	1.31	1.27	2.09
CC(=O)O[C@H]1CC[C@H]2[C@@H]3CCC4=CC(=O)CCC4=C3C=C[C@]12C [Trenbolone acetate]	0.864	0.493	1.04	0.72	1.19	0.778
C[C@@H]1CC[C@H]2[C@@H](C)C(=O)O[C@@H]3O[C@@]4(C)CC[C@@H]1[C@]32OO4 [Artemisinin]	1.18	1.01	1.43	0.903	1.24	1.25
CN1[C@@H]2CC[C@H]1C[C@@H](OC(=O)C(CO)c1ccccc1)C2 (stereo partly drawn) [Atropine sulfate]	0.994	0.9	0.824	0.898	0.473	1.38
CN(C)C(=O)Oc1cc(OC(=O)N(C)C)cc(C(O)CNC(C)(C)C)c1 (stereo not drawn) [Bambuterol HCl]	0.701	0.719	1.13	1.12	0.521	1.48
CN1[C@@H]2C[C@@H](OC(=O)[C@H](CO)c3ccccc3)C[C@H]1[C@@H]1O[C@@H]12 [Scopolamine HBr trihydrate]	1.03	1.25	1.17	1.06	0.452	0.796
COC(=O)[C@@H](N)CCCNC(=N)N[N+](=O)[O-]	0.931	1.3	0.775	1.29	0.551	0.995
CC(=O)NC1CCSC1=O (stereo not drawn) [Citiolone]	1.19	0.873	0.825	1.06	0.461	1.71
C=C1[C@@H](C)[C@H]2[C@H](Cc3ccccc3)NC(=O)[C@]23[C@H](OC(C)=O)/C=C/[C@@](C)(O)C(=O)[C@@H](C)C/C=C/[C@H]3[C@@H]1O [Cytochalasin D]	4.23	3.63	3.2	4.07	2.24	3.87
COc1ccc2c3c([nH]c2c1)C(C)=NCC3 [Harmaline]	1.25	0.845	1.34	1.09	0.398	1.37
O=C(C[S+]([O-])C(c1ccccc1)c1ccccc1)NO (stereo not drawn) [Adrafinil]	1.35	0.729	0.936	0.942	0.585	1.57
C[N+](C)(C)CCCCCCCCCC[N+](C)(C)C [Decamethonium Bromide]	0.57	0.939	0.691	0.466	0.483	1.05
O=C(NCC1CCOCC1)c1cnc(Nc2ccc(Cl)cc2Cl)nc1C(F)(F)F	0.865	1.09	1.36	3.43	1.64	3.11
C[N+]1(C)[C@@H]2C[C@@H](OC(=O)[C@H](CO)c3ccccc3)C[C@H]1[C@@H]1O[C@@H]12 [Methscopolamine]	0.909	0.693	0.721	0.773	0.666	1.04
CCOc1ccccc1-n1c(C(C)N2CCN(C(=O)COc3ccc(Cl)cc3)CC2)nc2ccccc2c1=O (stereo not drawn) [Erastin]	3.85	1.31	1.34	3.12	1.68	2.13
CNCC(O)c1ccc(O)cc1 (stereo not drawn) [Synephrine HCl]	0.581	0.451	0.914	0.485	0.371	1.27

SMILES	Euclidean distance (786-O)	Euclidean distance (A549)	Euclidean distance (DU145)	Euclidean distance (FB)	Euclidean distance (HEPG2)	Euclidean distance (OVCAR4)
CC(=O)O[C@H]1C[C@H](O[C@H]2[C@@H](O)C[C@H](O[C@H]3[C@@H](O)C[C@H](O[C@H]4CC[C@@]5(C)[C@H](CC[C@@H]6[C@@H]5C[C@@H](O)[C@]5(C)[C@@H](C7=CC(=O)OC7)CC[C@]65O)C4)O[C@@H]3C)O[C@@H]2C)O[C@H](C)[C@H]1O[C@@H]1O[C@H](CO)[C@@H](O)[C@H](O)[C@H]1O [Lanatoside C]	6.1	5.41	7.41	3.88	2.69	6.46
Oc1ccc(Cl)cc1Cc1cc(Cl)ccc1O [Dichlorophene]	0.835	1.05	1.3	1.16	0.516	1.18
C#C[C@]1(O)C=C[C@H]2[C@@H]3CCC4=CC(=O)CC[C@@H]4[C@H]3CC[C@@]21CC [Gestodene]	1.29	0.869	2.08	1.08	2.49	1.33
CC(C)N(CCNC(=O)CN1CCCC1=O)C(C)C [Pramiracetam]	1.35	1.08	0.543	0.932	0.534	0.853
CC1(C)CC(O)CC(C)(C)N1[O] [Tempol]	0.822	0.85	1.18	1.49	0.827	0.934
CC(=O)[C@H]1CC[C@H]2[C@@H]3CC[C@H]4C[C@H](O)CC[C@]4(C)[C@H]3CC[C@]12C [Allopregnanolone]	0.735	0.818	1.1	1.22	0.709	1.64
N#Cc1ccc(N2CCC[C@@H]2[C@@H](O)C(F)(F)F)cc1C(F)(F)F [Ligandrol (LGD-4033. VK-5211)]	1.52	1.1	0.95	1.1	0.87	1.15
CN(C)NC(=O)CCC(=O)O [Daminozide]	0.626	0.507	0.706	0.873	0.742	1.16
Cc1cc(C2=NOC(c3cc(Cl)cc(Cl)c3)(C(F)(F)F)C2)ccc1C(=O)NCC(=O)NCC(F)(F)F (stereo not drawn) [Fluralaner]	1.38	1.29	1.17	1.44	0.786	1.36
Cn1c(COP(=O)(NCCBr)NCCBr)cnc1[N+](=O)[O-] [Evofosfamide (TH-302)]	1.45	2.69	0.904	1.3	1.86	2.84
C[C@@H]1O[C@@H](O[C@H]2C[C@@H](O)[C@]3(CO)[C@H]4[C@H](O)C[C@]5(C)[C@@H](C6=CC(=O)OC6)CC[C@]5(O)[C@@H]4CC[C@]3(O)C2)[C@H](O)[C@H](O)[C@H]1O [Ouabain]	6.72	6.03	6.56	4.56	3.34	7.06
C[C@](O)(COc1ccc(C#N)cc1)C(=O)Nc1ccc(C#N)c(C(F)(F)F)c1	1.54	1.28	0.792	1.72	1.24	1.74
CCC1(C)CC(=O)NC(=O)C1 [Bemegride]	0.845	0.616	0.948	0.603	0.381	0.793
NCCc1c[nH]c2ccc(O)cc12 [Serotonin HCl]	1.02	0.797	1.01	1.12	0.38	1.71
COc1ccc2c(c1)[C@]13CCCC[C@@H]1[C@H](C2)N(C)CC3 [Dextromethorphan hydrobromide hydrate]	1.3	1.32	0.854	1.76	1.11	1.39
CN(C)C(=O)Oc1ccc[n+](C)c1 [Pyridostigmine Bromide]	0.816	0.961	0.672	0.846	0.726	0.777
O=[N+]([O-])c1ncc[nH]1 [Azomycin]	1.03	1.17	1.36	1.09	1.54	0.81
COc1ccc(C(=O)O)cc1OC [Veratric acid]	0.978	0.85	1.2	0.896	1.05	0.931
C[C@]12CC[C@H](O)C[C@H]1CC[C@@H]1[C@@H]2C[C@@H](O)[C@]2(C)[C@@H](C3=CC(=O)OC3)CC[C@]12O [Digoxigenin]	6.59	5.09	7.21	3.92	3.09	5.51
CC(C)NCC(O)c1ccccc1Cl (stereo not drawn) [Clorprenaline HCl]	1.06	1.11	0.599	1.22	0.405	1.29
C[C@]12CC[C@@H]3c4ccc(OC(=O)N(CCCl)CCCl)cc4CC[C@H]3[C@@H]1CC[C@@H]2OP(=O)(O)O [Estramustine phosphate sodium]	1.21	0.586	0.548	0.917	0.766	0.779
